Design in all cases: scale not given: direction of the effect not stated beside the values
Experiment [1] concerns the target Protein translocase subunit SecA (Escherichia coli (strain K12)) (UniProt P10408). Nature of the experiment: Assay to Identify E. coli SecA ATPase Inhibitors. The experiment is classed as functional. The conditions noted are these: 30 µM.
Experiment [2] deals with T1, Ubiquitin-activating enzyme e1, putative (Leishmania donovani (strain BPK282A1)) (UniProt E9BSI1).
T1 sequence (whole entry): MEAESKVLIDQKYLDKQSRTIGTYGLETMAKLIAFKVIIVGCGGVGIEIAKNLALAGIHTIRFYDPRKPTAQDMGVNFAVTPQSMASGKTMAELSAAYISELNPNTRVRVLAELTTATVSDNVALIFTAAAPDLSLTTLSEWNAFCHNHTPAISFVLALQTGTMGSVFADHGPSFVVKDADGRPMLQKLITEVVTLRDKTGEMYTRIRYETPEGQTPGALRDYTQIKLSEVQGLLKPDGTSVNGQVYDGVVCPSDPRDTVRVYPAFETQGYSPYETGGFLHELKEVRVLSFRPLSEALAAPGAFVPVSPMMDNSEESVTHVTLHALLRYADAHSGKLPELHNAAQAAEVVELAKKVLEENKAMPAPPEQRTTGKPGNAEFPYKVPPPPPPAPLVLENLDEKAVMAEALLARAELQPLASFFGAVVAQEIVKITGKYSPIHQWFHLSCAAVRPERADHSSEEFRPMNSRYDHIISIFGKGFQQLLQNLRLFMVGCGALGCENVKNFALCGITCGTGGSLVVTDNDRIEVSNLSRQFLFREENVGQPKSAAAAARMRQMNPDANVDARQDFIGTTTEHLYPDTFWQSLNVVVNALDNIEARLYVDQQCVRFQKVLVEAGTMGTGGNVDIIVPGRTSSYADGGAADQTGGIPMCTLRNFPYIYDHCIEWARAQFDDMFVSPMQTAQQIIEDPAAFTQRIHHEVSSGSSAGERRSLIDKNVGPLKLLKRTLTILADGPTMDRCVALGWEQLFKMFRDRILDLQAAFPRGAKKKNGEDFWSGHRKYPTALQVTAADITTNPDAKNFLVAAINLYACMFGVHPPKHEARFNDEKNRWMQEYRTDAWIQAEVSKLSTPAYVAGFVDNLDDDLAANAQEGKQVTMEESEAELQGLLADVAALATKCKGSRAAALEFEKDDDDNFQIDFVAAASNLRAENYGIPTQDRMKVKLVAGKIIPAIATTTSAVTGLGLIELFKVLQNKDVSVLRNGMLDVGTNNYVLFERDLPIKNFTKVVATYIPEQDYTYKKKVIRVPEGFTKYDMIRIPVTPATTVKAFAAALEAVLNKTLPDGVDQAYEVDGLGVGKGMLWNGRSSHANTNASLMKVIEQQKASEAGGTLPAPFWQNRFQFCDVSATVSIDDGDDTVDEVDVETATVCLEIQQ
Kind of experiment: Leishmania donovani Ubiquitin Activating Enzyme (LdE1). The experiment is classed as functional. The settings on record: 30 µM.

In experiment [3] the target is AMP-activated protein kinase, AMPK (Homo sapiens) (UniProt P54646+O43741+P54619+Q9UGJ0+Q9Y478+Q13131+Q9UGI9). Nature of the experiment: AMP-dependent Kinase enzyme assay. An in vitro enzyme assay that detects ADP turnover that is directly proportional to AMPK activity. This uses naive AMPK that is activated during the assay with MK-8722. The format is functional. The conditions noted are these: 30 µM.

Experiment [4] concerns the target Sialic acid-binding Ig-like lectin 9 (Homo sapiens) (UniProt Q9Y336). Nature of the experiment: Hs-Siglec9 ALPHAscreen SOP 20170721. The conditions noted are these: 10 µM. (In general: Bead proximity is the source of the signal in Alpha formats.)
The next experiment concerns Trypanosoma cruzi. Nature of the experiment: Trypanosoma cruzi phosphomannomutase and mannose-1-phosphate guanylyltransferase assay. The settings on record: 10 µM. The experiment is classed as functional.
Experiment [5] concerns the target T2, Arginase-2, mitochondrial (Homo sapiens) (UniProt P78540).
T2 sequence (whole entry): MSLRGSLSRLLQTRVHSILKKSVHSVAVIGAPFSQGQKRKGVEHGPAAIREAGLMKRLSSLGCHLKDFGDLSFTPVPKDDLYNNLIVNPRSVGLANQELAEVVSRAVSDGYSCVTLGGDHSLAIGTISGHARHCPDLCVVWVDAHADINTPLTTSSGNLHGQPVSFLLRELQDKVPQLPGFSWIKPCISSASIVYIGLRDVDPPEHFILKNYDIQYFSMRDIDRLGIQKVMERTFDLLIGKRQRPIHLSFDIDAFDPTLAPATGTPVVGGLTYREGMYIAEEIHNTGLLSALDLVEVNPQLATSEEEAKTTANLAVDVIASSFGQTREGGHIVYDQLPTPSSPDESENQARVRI
Kind of experiment: in vitro enzyme assay to detect the production of urea directly proportional to the activity of Arginase II. Further: in the data most compounds retested in dose-response had high values. The format is functional. The conditions noted are these: 33.3 µM.

The target in experiment [6] is T3, Proteasome subunit beta (Trypanosoma cruzi) (UniProt O96673).
T3 sequence (whole entry): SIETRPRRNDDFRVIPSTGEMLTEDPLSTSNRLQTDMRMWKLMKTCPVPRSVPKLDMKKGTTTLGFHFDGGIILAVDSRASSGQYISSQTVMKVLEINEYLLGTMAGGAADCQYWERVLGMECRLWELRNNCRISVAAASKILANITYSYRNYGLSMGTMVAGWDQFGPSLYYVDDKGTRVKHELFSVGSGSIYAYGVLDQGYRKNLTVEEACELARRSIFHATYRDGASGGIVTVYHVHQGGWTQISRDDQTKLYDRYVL
Kind of experiment: Trypanosoma cruzi proteasome chymotrypsin-like activity (TcProtChymo) assay. Further: in the data most compounds retested in dose-response had high values. The settings on record: 9.37 µM. The format is functional.

The species entered for another experiment is Homo sapiens. Kind of experiment: To identify inhibition of the IFN signalling (Jak-Stat) pathway via expression of an eGFP reporter gene under the control of an IFN-stimulated response element (ISRE) containing MxA promoter. The format is functional. The settings on record: 30 µM. In general terms: In a reporter assay the amount or activity of a reporter protein is the signal.

Experiment [7] addresses T4, Tyrosyl-tRNA synthetase, putative (Trypanosoma cruzi (strain CL Brener)) (UniProt Q4DSP6).
T4 sequence (whole entry): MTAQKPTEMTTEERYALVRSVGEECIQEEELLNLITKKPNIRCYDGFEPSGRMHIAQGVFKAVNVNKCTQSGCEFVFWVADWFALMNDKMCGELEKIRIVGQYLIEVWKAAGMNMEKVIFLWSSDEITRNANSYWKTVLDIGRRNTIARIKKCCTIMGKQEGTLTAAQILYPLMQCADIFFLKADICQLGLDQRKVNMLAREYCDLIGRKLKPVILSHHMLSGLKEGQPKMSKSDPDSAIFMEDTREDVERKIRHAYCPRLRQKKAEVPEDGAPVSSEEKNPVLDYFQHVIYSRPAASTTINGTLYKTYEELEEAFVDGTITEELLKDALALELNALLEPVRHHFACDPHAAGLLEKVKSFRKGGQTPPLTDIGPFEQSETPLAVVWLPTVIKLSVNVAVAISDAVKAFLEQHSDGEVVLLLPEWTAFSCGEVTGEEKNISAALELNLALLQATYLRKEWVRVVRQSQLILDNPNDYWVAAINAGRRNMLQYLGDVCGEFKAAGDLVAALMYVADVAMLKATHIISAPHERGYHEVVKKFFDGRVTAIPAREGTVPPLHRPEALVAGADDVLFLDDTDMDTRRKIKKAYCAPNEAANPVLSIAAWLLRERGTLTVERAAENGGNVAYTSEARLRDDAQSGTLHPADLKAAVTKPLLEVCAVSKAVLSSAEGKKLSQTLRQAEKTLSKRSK
Kind of experiment: Trypanosoma cruzi tyrosyl tRNA synthetase (TcYRS) _High Tyrosine SOP. Further: in the data most compounds retested in dose-response had high values. The format is functional. The conditions noted are these: 30 µM.

For experiment [8], the target named is T4, Tyrosyl-tRNA synthetase, putative (Trypanosoma cruzi (strain CL Brener)). Kind of experiment: Trypanosoma cruzi tyrosyl tRNA synthetase (TcYRS) SOP. The experiment is classed as functional. The conditions noted are these: 30 µM.
For experiment [9], the target named is Chromo domain-containing protein 1 (Saccharomyces cerevisiae (strain ATCC 204508 / S288c) (Baker's yeast)) (UniProt P32657). Nature of the experiment: ScCHD-1 Enzyme Inhibition Assay. Further: in the data most compounds retested in dose-response had high values. The format is functional. The settings on record: 30 µM.

For some of these results: Results with a measured potency or affinity are listed apart.

Protein translocase subunit SecA (Escherichia coli (strain K12)), sequence (P10408 whole entry): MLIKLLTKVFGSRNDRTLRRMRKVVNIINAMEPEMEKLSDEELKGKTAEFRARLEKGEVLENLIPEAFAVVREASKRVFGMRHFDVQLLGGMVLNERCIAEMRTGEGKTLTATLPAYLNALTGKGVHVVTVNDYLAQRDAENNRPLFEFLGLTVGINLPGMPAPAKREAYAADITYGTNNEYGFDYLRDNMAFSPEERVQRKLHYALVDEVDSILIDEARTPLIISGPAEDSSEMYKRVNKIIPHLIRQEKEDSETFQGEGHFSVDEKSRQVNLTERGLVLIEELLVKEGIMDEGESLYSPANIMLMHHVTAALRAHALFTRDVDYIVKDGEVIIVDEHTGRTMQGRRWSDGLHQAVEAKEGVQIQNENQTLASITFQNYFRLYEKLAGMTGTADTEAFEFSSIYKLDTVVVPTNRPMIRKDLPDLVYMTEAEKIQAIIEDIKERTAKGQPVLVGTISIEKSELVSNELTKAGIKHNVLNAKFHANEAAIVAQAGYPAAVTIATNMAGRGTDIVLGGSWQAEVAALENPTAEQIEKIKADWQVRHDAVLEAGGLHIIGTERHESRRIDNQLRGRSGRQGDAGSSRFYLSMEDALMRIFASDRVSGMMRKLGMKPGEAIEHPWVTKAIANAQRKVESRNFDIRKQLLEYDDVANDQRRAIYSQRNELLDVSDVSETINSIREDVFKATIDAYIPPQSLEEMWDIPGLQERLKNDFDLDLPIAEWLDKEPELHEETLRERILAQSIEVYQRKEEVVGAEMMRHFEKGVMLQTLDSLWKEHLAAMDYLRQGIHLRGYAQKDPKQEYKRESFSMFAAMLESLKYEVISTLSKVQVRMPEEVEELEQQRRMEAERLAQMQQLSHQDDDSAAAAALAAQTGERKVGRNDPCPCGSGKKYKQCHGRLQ
Sialic acid-binding Ig-like lectin 9 (Homo sapiens), sequence (Q9Y336 whole entry): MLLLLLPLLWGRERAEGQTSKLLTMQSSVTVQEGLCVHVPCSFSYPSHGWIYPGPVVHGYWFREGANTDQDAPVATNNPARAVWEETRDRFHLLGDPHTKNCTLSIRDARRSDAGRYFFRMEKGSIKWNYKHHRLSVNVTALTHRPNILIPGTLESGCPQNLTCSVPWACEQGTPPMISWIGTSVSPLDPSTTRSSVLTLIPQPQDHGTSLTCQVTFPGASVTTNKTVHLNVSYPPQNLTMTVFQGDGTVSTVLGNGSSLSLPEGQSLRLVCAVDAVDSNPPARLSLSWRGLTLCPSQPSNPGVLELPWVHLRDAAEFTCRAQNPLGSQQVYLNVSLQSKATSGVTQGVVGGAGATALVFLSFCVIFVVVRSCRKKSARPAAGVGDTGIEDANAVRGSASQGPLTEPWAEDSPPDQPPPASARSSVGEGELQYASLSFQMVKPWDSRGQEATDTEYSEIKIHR
Chromo domain-containing protein 1 (Saccharomyces cerevisiae (strain ATCC 204508 / S288c) (Baker's yeast)), sequence (P32657 whole entry, the tested form may be a part): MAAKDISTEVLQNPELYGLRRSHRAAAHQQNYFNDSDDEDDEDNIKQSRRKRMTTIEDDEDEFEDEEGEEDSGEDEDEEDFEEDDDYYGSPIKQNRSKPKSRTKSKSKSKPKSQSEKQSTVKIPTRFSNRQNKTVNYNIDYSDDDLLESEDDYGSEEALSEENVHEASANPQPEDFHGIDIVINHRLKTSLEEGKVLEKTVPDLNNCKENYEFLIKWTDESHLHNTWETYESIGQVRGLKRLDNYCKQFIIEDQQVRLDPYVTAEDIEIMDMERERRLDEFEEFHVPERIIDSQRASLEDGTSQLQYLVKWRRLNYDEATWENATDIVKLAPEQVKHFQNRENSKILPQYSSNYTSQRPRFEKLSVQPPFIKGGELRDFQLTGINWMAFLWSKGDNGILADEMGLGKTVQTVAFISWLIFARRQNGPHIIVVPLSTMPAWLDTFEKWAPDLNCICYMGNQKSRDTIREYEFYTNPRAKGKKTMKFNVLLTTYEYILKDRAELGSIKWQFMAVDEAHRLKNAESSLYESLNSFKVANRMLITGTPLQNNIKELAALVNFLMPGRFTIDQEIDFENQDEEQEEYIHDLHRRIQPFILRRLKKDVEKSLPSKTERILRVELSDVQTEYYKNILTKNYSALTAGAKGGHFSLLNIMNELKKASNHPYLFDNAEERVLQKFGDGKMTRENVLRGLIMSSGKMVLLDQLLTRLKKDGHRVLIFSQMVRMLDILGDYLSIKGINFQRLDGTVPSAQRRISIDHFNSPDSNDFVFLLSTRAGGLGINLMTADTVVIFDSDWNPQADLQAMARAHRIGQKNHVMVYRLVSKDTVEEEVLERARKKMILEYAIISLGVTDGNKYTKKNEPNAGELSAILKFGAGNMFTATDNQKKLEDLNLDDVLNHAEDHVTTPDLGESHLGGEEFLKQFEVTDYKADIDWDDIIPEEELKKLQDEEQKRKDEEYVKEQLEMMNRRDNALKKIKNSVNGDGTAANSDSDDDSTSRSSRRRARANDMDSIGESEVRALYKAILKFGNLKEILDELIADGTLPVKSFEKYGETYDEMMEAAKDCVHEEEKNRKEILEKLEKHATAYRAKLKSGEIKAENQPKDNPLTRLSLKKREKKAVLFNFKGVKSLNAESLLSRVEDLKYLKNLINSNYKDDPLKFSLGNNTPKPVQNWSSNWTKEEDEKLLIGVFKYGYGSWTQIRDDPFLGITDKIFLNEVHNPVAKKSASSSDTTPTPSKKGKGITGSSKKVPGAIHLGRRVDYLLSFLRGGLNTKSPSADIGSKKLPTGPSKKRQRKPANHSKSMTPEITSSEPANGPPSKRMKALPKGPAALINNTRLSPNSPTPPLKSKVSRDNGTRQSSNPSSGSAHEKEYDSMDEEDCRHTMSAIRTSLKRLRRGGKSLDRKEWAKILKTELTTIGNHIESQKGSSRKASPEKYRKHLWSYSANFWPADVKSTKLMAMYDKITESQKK

With `CC(C)OCCN1CCN(C(=O)c2cccc(CC#N)c2)CC1`, the Percent Effect was -0.779% in experiment [1]; 18.2% in [2]; -4.35% in experiment [3]; -10.2% in experiment [4]; -8.99% in the experiment on Trypanosoma cruzi; 4.27% in experiment [5]. The Percent Effect is 11.2% in experiment [6]; 18.6% in the experiment filed under Homo sapiens; 4.85% in [7]; 9.76% in [8]; -7.58% in [9].
In the case of `COc1cc(C)nc(N2CCN(C(=O)c3ccc(Cl)o3)CC2)n1`, the Percent Effect in experiment [1] was -3.23%; in [2], 2.7%; in experiment [3] it was -4.07%; in experiment [4], -1.86%; with Trypanosoma cruzi it was 2.17%; in experiment [5], -0.802%. For the same compound, the Percent Effect in experiment [6] was -3.06%; in the experiment listed under Homo sapiens, -0.0966%; in experiment [7] it was 2.46%; in [8] it was 3.7%; in [9], 1.52%.
With `Cc1nc(C)n(CC2CCCCN2CCCS(=O)(=O)N(C)C)n1` (stereo not drawn), the Percent Effect was 4.38% in experiment [1]; 16.2% in [2]; -12.4% in experiment [3]; 5.89% in [4]; 2.7% in the experiment on Trypanosoma cruzi; 3.33% in [5]. For the same compound, the Percent Effect in experiment [6] was 11.9%; in the experiment listed under Homo sapiens, 4.05%; in [7] it was 4.76%; in experiment [8] it was 7.32%; in [9], -0.511%.
For `COc1ncccc1NC(=O)NC1CCOc2ccccc21` (stereo not drawn), the Percent Effect in [1] is -1.57%; in experiment [2], 16.2%; in experiment [3] it was -3.28%; in [4], 8.29%; in the experiment on Trypanosoma cruzi it was 5.29%; in experiment [5], -4.62%. For the same compound, the Percent Effect in experiment [6] was 8.08%; in the experiment listed under Homo sapiens, 23.4%; in [7] it was 6.93%; in experiment [8], 25.6%; in experiment [9], -3.65%.
With `O=C(CCNCC(F)(F)F)N1CCC(Nc2cccnn2)CC1`, the Percent Effect in experiment [1] was 2.07%; in experiment [2], 28.9%; in experiment [3] it was 4.48%; in [4], -13.6%; with Trypanosoma cruzi, 5.13%; in [5], 4.68%. Besides, the Percent Effect in experiment [6] is 8.88%; in the experiment filed under Homo sapiens, 12.2%; in experiment [7], 4.43%; in [8], 23.5%; in experiment [9], -14.7%.
Regarding `Cc1ccc(CC2CCCN2CC(=O)NCc2ccccn2)cc1` (stereo not drawn), the Percent Effect in experiment [1] was -7.47%; in experiment [2] it was -5.26%; in experiment [3], -11.2%; in experiment [4] it was 3.27%; in the experiment on Trypanosoma cruzi, -1.66%; in [5], 2.37%. Further, the Percent Effect in experiment [6] is 8.53%; in the experiment listed under Homo sapiens, -4.78%; in experiment [7], 7.45%; in [8], 13%; in [9], -2.14%.
For `CCN(C)c1ncnc2c1CCN(C(=O)c1ccno1)CC2`, the Percent Effect is -6.78% in [1]; 13.3% in [2]; 0.989% in [3]; 3.39% in experiment [4]; -4.05% in the experiment on Trypanosoma cruzi; -46.4% in experiment [5]. The Percent Effect in experiment [6] is 5.81%; in the experiment filed under Homo sapiens it was -5.04%; in [7], 4.17%; in experiment [8], 7.5%; in experiment [9], -5.33%.
As for `Cn1cc(CN2C[C@@H]3COC[C@@H](C(=O)N4CCCCO4)[C@@H]3C2)cn1`, the Percent Effect is -2.29% in experiment [1]; 2.67% in experiment [2]; 9.23% in [3]; 1.72% in experiment [4]; 0.787% in the experiment on Trypanosoma cruzi; 3.03% in experiment [5]. Besides, the Percent Effect in [6] turned out to be 8.19%; in the experiment filed under Homo sapiens, 3.52%; in experiment [7], 7.45%; in experiment [8] it was 8.97%; in experiment [9] it was 1.85%.

The values above are taken from ChEMBL document CHEMBL3988442, “University of Dundee, Small-Polar-MMV Screening Library” (2021).
